Drawing on PubChem BioAssay, this text covers growth inhibition, inhibition and outcome for 20 compounds.

Test [1] can be described thus: antimalarial activity against Dd2 strain (AID 2302;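 active = growth inhibition above 50% at the single 2 µM test dose, taken to imply half-maximal potency below 2 µM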;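 note: 0% = DMSO untreated growth and 100% = chloroquine plus artemisinin killed control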). The settings on record: P. falciparum Dd2 in RBCs, LDH growth readout, 72 h; at 2 µM; stronger effect = higher value.
Test [2] can be described thus: HepG2 cytotoxicity, primary screen, cytotoxicity control for P. falciparum antimalarial project, cell-based, ATP luminescence (AID 2303;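 active = inhibition above 50%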;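 note: 0% = DMSO wells and 100% = digitonin-killed cells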). The settings on record: HepG2 viability, 24-48 h, at 10 µM, stronger effect = higher value.
In test [3] the target is L-lactate dehydrogenase (Plasmodium falciparum (isolate CDC / Honduras)) (UniProt Q27743). The test is described as follows: PfLDH activity inhibition – cell lysate, 3D7 strain, counter-screen for P. falciparum growth inhibition project (AID 2304).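 Note: 0% = vehicle and 100% = reference inhibitor.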 Particulars: P. falciparum 3D7 crude extract, LDH APAD/NBT absorbance; at 2 µM; stronger effect = higher value. In general terms: The purpose of a counterscreen is to sort out artefacts and off-target activity.
L-lactate dehydrogenase (Plasmodium falciparum (isolate CDC / Honduras)), sequence (Q27743 whole entry, looked up): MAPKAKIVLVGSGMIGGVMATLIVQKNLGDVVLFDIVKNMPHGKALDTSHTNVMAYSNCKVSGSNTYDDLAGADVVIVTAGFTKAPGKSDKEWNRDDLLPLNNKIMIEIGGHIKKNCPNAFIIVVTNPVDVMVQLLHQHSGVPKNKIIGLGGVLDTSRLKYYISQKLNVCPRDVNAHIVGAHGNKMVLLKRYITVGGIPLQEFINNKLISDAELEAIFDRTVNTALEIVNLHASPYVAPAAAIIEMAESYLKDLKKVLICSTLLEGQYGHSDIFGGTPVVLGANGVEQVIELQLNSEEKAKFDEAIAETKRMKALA

Test [4] in a line: inhibition of 3D7 malaria parasite growth – strain 3D7 (AID 2306).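 Note: 0% = DMSO wells and 100% = chloroquine plus artemisinin control wells.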 Particulars: P. falciparum 3D7 erythrocytic growth, LDH absorbance, 72 h; at 2 µM; stronger effect = higher value.
The target of test [5] is Calcium-dependent protein kinase 1 (Plasmodium falciparum (isolate 3D7)) (UniProt P62344). The test is described as follows: PfCDPK1 kinase inhibitors, biochemical, TCAMS library (AID 1159585; cut-off not given, nearly all actives have IC50 up to about 0.98 µM;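 note: inhibitors leave more ATP so luminescence rises with inhibition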). The settings on record: recombinant PfCDPK1, Kinase-Glo ATP depletion luminescence.
Calcium-dependent protein kinase 1 (Plasmodium falciparum (isolate 3D7)), sequence (P62344 whole entry, looked up): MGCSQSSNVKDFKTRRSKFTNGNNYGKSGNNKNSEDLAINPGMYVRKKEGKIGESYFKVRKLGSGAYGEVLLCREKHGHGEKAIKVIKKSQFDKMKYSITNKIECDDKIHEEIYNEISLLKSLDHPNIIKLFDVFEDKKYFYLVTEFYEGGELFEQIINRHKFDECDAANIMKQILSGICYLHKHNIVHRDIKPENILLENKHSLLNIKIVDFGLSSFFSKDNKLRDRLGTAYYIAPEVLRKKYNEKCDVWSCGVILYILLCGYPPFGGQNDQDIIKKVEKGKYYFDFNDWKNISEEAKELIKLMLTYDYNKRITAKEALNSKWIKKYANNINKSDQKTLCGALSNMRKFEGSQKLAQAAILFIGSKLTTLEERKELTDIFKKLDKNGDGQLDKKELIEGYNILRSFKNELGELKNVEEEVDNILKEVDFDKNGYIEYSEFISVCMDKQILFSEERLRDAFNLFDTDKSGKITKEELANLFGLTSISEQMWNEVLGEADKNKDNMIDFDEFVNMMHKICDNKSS
Test [6] has as its target Plasmodium falciparum protein kinase 6 (PK6, PF3D7_1337100) (UniProt Q8IDW1). Kind of test: PfPK6 kinase inhibitors, biochemical, TCAMS library (AID 1159586). Particulars: recombinant PfPK6, Kinase-Glo ATP depletion luminescence.
Test [7] deals with Protein kinase 7 (PK7), Plasmodium falciparum 3D7 (PF3D7_0213400) (UniProt Q7YTF7). The test is described as follows: inhibition of Plasmodium PK7 catalytic activity – biochemical, TCAMS antimalarial set, Kinase-Glo luminescence (AID 1159587). Particulars: recombinant PfPK7, Kinase-Glo ATP depletion luminescence.
Protein kinase 7 (PK7), Plasmodium falciparum 3D7 (PF3D7_0213400), sequence (Q7YTF7 1-343): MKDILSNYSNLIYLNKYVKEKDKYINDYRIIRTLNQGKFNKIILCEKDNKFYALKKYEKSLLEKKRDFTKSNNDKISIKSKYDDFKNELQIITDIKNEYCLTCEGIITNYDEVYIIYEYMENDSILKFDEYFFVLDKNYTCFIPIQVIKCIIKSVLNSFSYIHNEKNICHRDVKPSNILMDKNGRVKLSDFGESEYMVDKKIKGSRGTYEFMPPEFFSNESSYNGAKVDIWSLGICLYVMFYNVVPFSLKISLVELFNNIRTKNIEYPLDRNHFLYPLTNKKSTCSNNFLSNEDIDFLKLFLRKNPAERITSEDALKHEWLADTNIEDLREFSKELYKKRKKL
The target in test [8] is Calcium-dependent protein kinase 4 (Plasmodium falciparum (isolate 3D7)) (UniProt Q8IBS5). The test is described as follows: PfCDPK4 kinase inhibitors, biochemical, TCAMS library (AID 1159588; cut-off not given, nearly all actives have IC50 up to about 0.91 µM). The settings on record: recombinant PfCDPK4, Kinase-Glo ATP depletion luminescence. On the technique in general: Kinase-Glo reads ATP consumption through a luciferase reaction.
Calcium-dependent protein kinase 4 (Plasmodium falciparum (isolate 3D7)), sequence (Q8IBS5 whole entry, looked up): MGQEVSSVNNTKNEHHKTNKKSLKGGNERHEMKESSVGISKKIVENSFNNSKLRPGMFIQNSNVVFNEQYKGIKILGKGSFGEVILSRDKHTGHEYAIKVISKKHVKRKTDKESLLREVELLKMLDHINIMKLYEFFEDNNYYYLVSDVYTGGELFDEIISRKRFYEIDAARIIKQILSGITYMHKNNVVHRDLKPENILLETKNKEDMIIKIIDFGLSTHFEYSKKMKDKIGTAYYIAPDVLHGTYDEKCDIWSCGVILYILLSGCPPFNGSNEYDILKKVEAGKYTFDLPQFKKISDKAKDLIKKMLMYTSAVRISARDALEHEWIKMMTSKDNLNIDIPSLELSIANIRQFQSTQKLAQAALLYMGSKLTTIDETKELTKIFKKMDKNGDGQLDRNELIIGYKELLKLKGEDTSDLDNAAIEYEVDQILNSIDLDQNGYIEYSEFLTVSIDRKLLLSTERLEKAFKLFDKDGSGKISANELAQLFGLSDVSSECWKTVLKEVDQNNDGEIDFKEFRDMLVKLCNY

SMILES strings stand for the structures. “And” between values parts separate entries of the source, which are not always exact repeats. Identical values can stand only once. For some of these results: Potency and affinity values are given separately. More than one record can exist for a structure, and the calls need not agree. The source made the active and inactive calls. Unless noted, the rule behind the calls is not given here.

Plasmodium falciparum protein kinase 6 (PK6, PF3D7_1337100), sequence (Q8IDW1 1-305): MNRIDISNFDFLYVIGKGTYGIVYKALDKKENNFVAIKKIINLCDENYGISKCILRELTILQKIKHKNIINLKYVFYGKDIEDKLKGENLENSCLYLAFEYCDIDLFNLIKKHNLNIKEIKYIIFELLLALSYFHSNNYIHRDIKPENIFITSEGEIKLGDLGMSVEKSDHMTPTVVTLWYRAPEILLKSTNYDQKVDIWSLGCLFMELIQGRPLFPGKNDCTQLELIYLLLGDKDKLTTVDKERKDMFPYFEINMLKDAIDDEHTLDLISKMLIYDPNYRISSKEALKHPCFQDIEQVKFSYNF

In the case of `COc1ccc(OC)c(C=CC(=O)NC2CCC(CN3CCC(c4c[nH]c5ccccc45)CC3)CC2)c1` (stereo not given), the growth inhibition was 62% (active) in test [1] and 98% (active) in test [4]. For the same compound, the inhibition in test [2] was 43% (inactive); in test [3], -4% (inactive). Also, the outcome in test [5], in test [6], in test [7] and in test [8] was inactive.
As to `O=C(/C=C/c1ccc(Cl)c(Cl)c1)N1CCC(CN2CCC(c3c(-c4ccccc4)[nH]c4ccccc34)CC2)CC1`, the figures for the growth inhibition in test [1] and in test [4] were 99% (active) and 101% (active), respectively. The inhibition in test [2] was 43% (inactive); in test [3], -8% (inactive). For the same compound, the outcome in test [5], in test [6], in test [7] and in test [8] was inactive.
As to `Cc1cccc(C(=O)Nc2ccnc(N(C)C3CCN(Cc4cccc(O)c4)CC3)c2)c1`, the growth inhibition in test [1] is 62% (active); in test [4], 89% (active). The inhibition is 5% (inactive) in test [2] and -1% (inactive) in test [3]. For the same compound, the result in test [5], in test [6], in test [7] and in test [8] was inactive.
Regarding `O=C(/C=C/c1ccc(Cl)c(Cl)c1)Nc1cccc(CN2CCC(c3c[nH]c4ccccc34)CC2)c1`, the results for the growth inhibition in test [1] and in test [4] were 91% (active) and 99% (active), respectively. Besides, the inhibition in test [2] is 15% (inactive); in test [3], 0% (inactive). Besides, the outcome in test [5], in test [6], in test [7] and in test [8] was inactive.
As to `COc1ccc(N(c2nc(-c3cc(Cl)ccc3Cl)cs2)C2CCNCC2)cc1`, the figures for the growth inhibition in test [1] and in test [4] were 4% (inactive) and 91% (active), respectively. For the same compound, the inhibition in test [2] is 17% (inactive); in test [3] it was -2% (inactive). Also, the result in test [5], in test [6], in test [7] and in test [8] was inactive.
Regarding `O=C(Nc1cc(C(F)(F)F)cc(C(F)(F)F)c1)NC1CCC(CN2CCC(c3c[nH]c4ccccc34)CC2)CC1` (stereo not given), the growth inhibition in test [1] is 72% (active) and 98% (active); in test [4], 97% (active) and 101% (active). Moreover, the inhibition in test [2] is 19% (inactive) and 58% (active); in test [3] it was 8% (inactive) and -8% (inactive). For the same compound, the outcome in test [5], in test [6], in test [7] and in test [8] was inactive.
For the compound `COc1ccc(C=CC(=O)NC2CCC(CN3CCC(c4c[nH]c5ccccc45)CC3)CC2)cc1OC` (stereo not given), the growth inhibition in test [1] was 85% (active) and 72% (active); in test [4] it was 100% (active) and 101% (active). For the same compound, the inhibition was 15% (inactive) and 14% (inactive) in test [2]; 1% (inactive) and -1% (inactive) in test [3]. In addition, the result in test [5], in test [6], in test [7] and in test [8] was inactive.
Consider `Cc1cc(C2CCCCN2C)ccc1-c1ccc(C(=O)N2CCc3cc4c(cc32)C2(CCN(C)CC2)CO4)cc1` (stereo not given), for which the growth inhibition in test [1] was 94% (active); in test [4], 95% (active). Further, the figures for the inhibition in test [2] and in test [3] were 37% (inactive) and 1% (inactive), respectively. For the same compound, the result in test [5], in test [6], in test [7] and in test [8] was inactive.
Consider `COC(=O)c1ccc(CC(C)NCC(O)c2cccc3ccccc23)cc1` (stereo not given), for which the growth inhibition in test [1] was 82% (active); in test [4], 96% (active). In addition, the inhibition is 3% (inactive) in test [2] and 4% (inactive) in test [3]. The outcome in test [5], in test [6], in test [7] and in test [8] was inactive.
Consider `COc1ccc(CC(C)NCC(O)c2cccc(C(F)(F)F)c2)cc1F` (stereo not given), for which the growth inhibition in test [1] was 65% (active); in test [4], 91% (active). Further, the inhibition in test [2] was -4% (inactive); in test [3], -8% (inactive). Besides, the outcome in test [5], in test [6], in test [7] and in test [8] was inactive.
For the compound `Cc1cc(C(=O)NC2CCN(CC3(c4ccc(Cl)cc4)CCC3)CC2)on1`, the growth inhibition was 95% (active) in test [1] and 98% (active) in test [4]. Also, the inhibition in test [2] is 5% (inactive); in test [3] it was -3% (inactive). Further, the result in test [5], in test [6], in test [7] and in test [8] was inactive.
For `O=C(/C=C/c1ccc(Cl)c(Cl)c1)NC1CCC(CN2CCC(c3c[nH]c4ccccc34)CC2)CC1` (stereo not given), the growth inhibition was 85% (active) in test [1] and 101% (active) in test [4]. The inhibition was 27% (inactive) in test [2] and 5% (inactive) in test [3]. Besides, the result in test [5], in test [6], in test [7] and in test [8] was inactive.
In the case of `O=C(/C=C/c1ccc(Cl)c(Cl)c1)NCC1CCC(N2CCC(c3c[nH]c4ccccc34)CC2)CC1` (stereo not given), the growth inhibition in test [1] was 95% (active); in test [4], 101% (active). Further, the inhibition in test [2] is 48% (inactive); in test [3], -1% (inactive). Besides, the outcome in test [5], in test [6], in test [7] and in test [8] was inactive.
On to `CC(Cc1ccc(Oc2ccccc2)cc1)NCC(O)c1cccc(C(F)(F)F)c1` (stereo not given), for which the growth inhibition in test [1] is 99% (active); in test [4] it was 98% (active). The inhibition in test [2] was 16% (inactive); in test [3], 4% (inactive). The outcome in test [5], in test [6], in test [7] and in test [8] was inactive.
Consider `O=C(NC1CCC(N2CCC3(CC2)C(=O)NCN3c2ccccc2)CC1)c1cc2ccccc2[nH]1` (stereo not given), for which the growth inhibition in test [1] is 40% (inactive); in test [4] it was 98% (active). The inhibition is -2% (inactive) in test [2] and 1% (inactive) in test [3]. Moreover, the result in test [5], in test [6], in test [7] and in test [8] was inactive.
For the compound `CN(Cc1ccccc1)C1CCN(CCc2c[nH]c3ccc(F)cc23)CC1`, the values for the growth inhibition in test [1] and in test [4] were 91% (active) and 100% (active), respectively. The inhibition in test [2] is 28% (inactive); in test [3], 5% (inactive). The outcome in test [5], in test [6], in test [7] and in test [8] was inactive.
For the compound `CCN1CC=C(c2c[nH]c3ccccc23)CC1`, the results for the growth inhibition in test [1] and in test [4] were 58% (active) and 84% (active), respectively. In addition, the inhibition was 27% (inactive) in test [2] and -1% (inactive) in test [3]. Besides, the result in test [5], in test [6], in test [7] and in test [8] was inactive.
Consider `CC(=O)N(Cc1ccccc1-c1cccc(CNCCc2ccccc2)c1)C1CCN(Cc2ccccc2)CC1`, for which the growth inhibition in test [1] is 30% (inactive); in test [4] it was 89% (active). Further, the inhibition is 19% (inactive) in test [2] and 0% (inactive) in test [3]. Also, the result in test [5], in test [6], in test [7] and in test [8] was inactive.
For the compound `CCCCCCCN1[C@@H]2CC[C@H]1CC(CCOc1ccnc3ccc(OC)cc13)C2` (stereo not given in full), the values for the growth inhibition in test [1] and in test [4] were 88% (active) and 98% (active), respectively. Further, the values for the inhibition in test [2] and in test [3] were 23% (inactive) and -1% (inactive), respectively. Also, the outcome in test [5], in test [6], in test [7] and in test [8] was inactive.
On to `CC[C@H]1CN2CC[C@H]1C[C@H]2[C@H](O)c1cc(N2CCC3CCCCC3C2)nc2ccc(OC)cc12` (stereo not given in full), for which the growth inhibition in test [1] is 99% (active); in test [4] it was 100% (active). Further, the inhibition in test [2] was 50% (active); in test [3] it was -4% (inactive). The result in test [5], in test [6], in test [7] and in test [8] was inactive.

One may read the inhibition as the change of the read-out against control, counted positive when it falls.
